Among the data in PubChem BioAssay (Tox21) are Potency values, retold here.

“And” between values parts separate entries of the source, which are not always exact repeats. Identical values can stand only once. Results filed as inconclusive are left out. Where a structure was tested more than once in an assay, its records may differ in their call. The source made the active and inactive calls. Unless noted, calls follow the shape of the full dose curve.

Assay [1] can be described thus: Nuclear factor erythroid 2-related factor 2/antioxidant responsive element (Nrf2/ARE) small molecule agonists: qHTS cell viability counter screen in human keratinocytes (AID 1919968; active = well fitted curve in the direction sought with a large enough effect in the repeat runs; an effect the other way counts as inactive or inconclusive; also: nearly all actives have a fitted effect of over 55% in size; also: potency is read from the fitted curve at half-maximal effect). An outline of the steps: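 Cells of the KeratinoSens line were plated at 1,500 per well and left for 5 h before compound transfer from DMSO stocks. After a 23 h incubation (37 C, 5% CO2), CellTiter-Fluor was added. Signal was taken as fluorescence intensity 1 h later.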
(In general: In qHTS, concentration-response curves come from the screen itself.)

Assay [2] in a line: Nuclear factor erythroid 2-related factor 2/antioxidant responsive element (Nrf2/ARE) small molecule agonists: luciferase reporter gene qHTS assay in human keratinocytes (AID 1919969; also: nearly all actives have a fitted effect of over 35% in size; also: potency is read from the fitted curve at half-maximal effect). (In general: Reporter assays use an easily measured gene product as a stand-in for the process of interest.)
The target of assay [3] is Gonadotropin-releasing hormone receptor (Homo sapiens) (UniProt P30968). Description: Human gonadotropin-releasing hormone receptor (GnRHR) small molecule agonists, calcium flux assay in GnRHR-HEK293 cells (AID 1920063). Also: nearly all actives have a fitted effect of over 35% in size. An outline of the steps:
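Compounds dissolved in DMSO are pin-transferred onto dye-loaded GnRHR-HEK293 cells, which were seeded 18 h before at 37 C/5% CO2. Calcium signal is read as fluorescence intensity at 1 s intervals for 3 min.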
A general note: A change in cytosolic calcium serves as a functional read-out for many receptors and channels.

Assay [4] addresses KiSS-1 receptor (Homo sapiens) (UniProt Q969F8). Description: Human kisspeptin (KISS1R) small molecule agonists, calcium flux assay in KISS1R-HEK293 cells (AID 1920064; active = well fitted curve in the direction sought with a large enough effect in the repeat runs; an effect the other way counts as inactive or inconclusive). The method in brief: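 Cell line: HEK293, stable human KISS1R. Dye loading 1 h at 37 C after 18 h culture. Read: kinetic fluorescence, 480/540 nm, 3 min at 1 s intervals.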
Assay [5] is described as follows: p53 small molecule agonists, cell-based qHTS assay with rat liver microsomes: qHTS cell viability counter screen (AID 1963580). Also: nearly all actives have a fitted effect of over 45% in size. An outline of the steps: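 Counter screen for cytotoxicity under metabolic activation: rat liver microsomes and NADPH, 0.5 mg/mL final each, added with compounds to p53RE-bla HCT-116 cells; 16 h at 37 C, then ATP luminescence read.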
Assay [6] has as its target 5-hydroxytryptamine receptor 2A (Homo sapiens) (UniProt P28223). Description: 5-hydroxytryptamine receptor 2A (HTR2A) small molecule antagonists, cell-based qHTS assay (AID 1963586). Also: nearly all actives have a fitted effect of over 45% in size. An outline of the steps:
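CHO cells stably expressing human HTR2A were plated for 18 h at 37 C, then loaded with calcium dye for 1 h. Compounds were preincubated 5 min at room temperature before DOI (4 nM solution) was added. Kinetic fluorescence was read for 3 min.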

The target is the same in assay [7]. Description: 5-hydroxytryptamine receptor 2A (HTR2A) small molecule agonists, cell-based qHTS assay (AID 1963587). Also: nearly all actives have a fitted effect of over 30% in size. An outline of the steps: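 HTR2A-CHO cells, plated 18 h at 37 C/5% CO2, dye-loaded 1 h at 37 C; compounds in DMSO added by pin tool (agonist mode). Intracellular calcium flux read as kinetic fluorescence on FDSS over 2 min at 1 s intervals.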
Assay [8] addresses Muscarinic acetylcholine receptor M1 (Homo sapiens) (UniProt P11229). The assay can be described thus: Cholinergic receptor muscarinic 1 (CHRM1) small molecule antagonists, cell-based qHTS assay (AID 1963588). Also: nearly all actives have a fitted effect of over 40% in size. Also: potency is read from the fitted curve at half-maximal effect. An outline of the steps:
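Compounds were tested at 15 concentrations in three independent runs. Dye-loaded CHRM1-CHO cells were exposed 5 min at room temperature before stimulation by acetylcholine added at 50nM. Intracellular calcium was read kinetically on FDSS for 3 min.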

For assay [9] the target is unchanged. Description: Cholinergic receptor muscarinic 1 (CHRM1) small molecule agonists, cell-based qHTS assay (AID 1963589). Also: nearly all actives have a fitted effect of over 35% in size. The method in brief: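 Homogeneous fluorescence calcium flux, agonist mode. Human M1-expressing CHO cells; compound dosed at 15 concentrations, three independent runs; signal sampled every 1 sec.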
The nature of assay [10]: cAMP Responsive Elements (CRE) small molecule agonists, cell-based qHTS assay (AID 1963590). The method in brief: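 HEK 293T cells stably bearing CRE-bla were plated at 2,000 cells per well and rested 18 h. Compounds, positive controls or DMSO were added for 3 h at 37 C. LiveBLAzer B/G substrate was then loaded for 2 h at room temperature.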
Assay [11] in a line: cAMP Responsive Elements (CRE) small molecule antagonists, cell-based qHTS assay (AID 1963591; active = well fitted inhibition curve with a large enough effect in the signal ratio in the repeat runs, not every such curve was filed as active; the % refers to the signal ratio). The method in brief:
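First, CRE-bla HEK293T cells settled 18 h at 37 C. Next, compound and 0.25 uM final NKH477 were applied for 3 h. Last, LiveBLAzer B/G substrate was loaded for 2 h at room temperature.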

Assay [12] addresses Beta-2 adrenergic receptor (Homo sapiens) (UniProt P07550). The assay can be described thus: Adrenergic beta2 receptor (ADRB2) small molecule antagonists, cell-based qHTS assay (AID 1963592). Also: series mostly up to about 92 µM; nearly all actives have a fitted effect of over 50% in size. The method in brief:
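Assay format: CHO-ADRB2 cells, 18-20hr seeding at 37C/5% CO2, then compound plus 1nM isoproterenol agonist mix for 0.5hr RT. Homogeneous time-resolved fluorescence cAMP detection after 1hr, expressed as 665/615 nm ratio.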

Assay [13] has the same target. Description: Adrenergic beta2 receptor (ADRB2) small molecule agonists, cell-based qHTS assay (AID 1963593).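 Also: CHO cells stably overexpressing human ADRB2.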 An outline of the steps:
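CHO cells stably over-expressing ADRB2 were plated overnight at 37C, then dosed with compounds plus a stimulation mix containing 100uM IBMX and 25uM Ro-20-1724 for 0.5hr at room temperature. cAMP was measured by HTRF competition, 1hr.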

The target of assay [14] is D(2) dopamine receptor (Homo sapiens) (UniProt P14416). The assay can be described thus: Dopamine D2 receptor (DRD2) small molecule agonists, cell-based qHTS assay (AID 1963594). Also: nearly all actives have a fitted effect of over 35% in size. An outline of the steps:
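HEK293 cells stably expressing DRD2 were cultured 24 h at 37 C, then given Ro20-1724 (0.1 mM final) and compounds for 10 min at room temperature. NKH477 (200nM) was then added for 30 min. cAMP was read by HTRF.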

The target is the same in assay [15]. The assay can be described thus: Dopamine D2 receptor (DRD2) small molecule antagonists, cell-based qHTS assay (AID 1963595; active = well fitted inhibition curve with a large enough effect in the signal ratio in the repeat runs, with a control signal flat; the % refers to the signal ratio). An outline of the steps:
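Antagonism was scored as restored cAMP in HEK293-DRD2 cells. These cells were stimulated with 200 nM NKH477 and 12 nM quinpirole for 30 min at room temperature, in the presence of 0.1 mM Ro20-1724.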

Assay [16] can be described thus: p53 small molecule agonists, cell-based qHTS assay with human liver microsomes (AID 1963577). The method in brief: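 Compounds act here after metabolic activation: human liver microsomes and NADPH, both at 0.5 mg/mL final, were co-added to p53RE-bla cells. Incubation ran 16 h at 37 C, followed by LiveBLAzer detection.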
Assay [17] in a line: p53 small molecule agonists, cell-based qHTS assay with rat liver microsomes (AID 1963578). An outline of the steps: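 Read-out is beta-lactamase reporter fluorescence (LiveBLAzer, 2 h, room temperature, dark) in p53RE-bla cells treated 16 h at 37 C with compound, rat liver microsomes and NADPH, both 0.5 mg/mL final.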
Assay [18] is described as follows: p53 small molecule agonists, cell-based qHTS assay with human liver microsomes: qHTS cell viability counter screen (AID 1963579). Also: nearly all actives have a fitted effect of over 45% in size. An outline of the steps: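 Cells carrying the p53 response-element beta-lactamase reporter are treated for 16 h at 37 C with test compounds in the presence of human liver microsomes and NADPH (both 0.5 mg/mL final); ATP-based CellTiter-Glo luminescence then reports viability.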

Assay [19] is described as follows: p53 small molecule agonists, cell-based qHTS assay: qHTS cell viability counter screen (AID 1963581). Also: nearly all actives have a fitted effect of over 45% in size. The method in brief:
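ATP content measured by luminescence in HCT-116 p53RE-bla cells treated 16 h at 37 C, same wells as the reporter screen.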

A short description of assay [20]: p53 small molecule agonists, cell-based qHTS assay (AID 1963582; active = well fitted activation curve with a large enough effect in the signal ratio in the repeat runs, not every such curve was filed as active; the % refers to the signal ratio). An outline of the steps:
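16 h compound exposure (37 C) of p53 response element–bla cells, preceded by 5 h recovery at 37 C/5% CO2; read-out via LiveBLAzer B/G FRET substrate, 2 h RT, fluorescence intensity.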

D(2) dopamine receptor (Homo sapiens), sequence (P14416 whole entry, looked up): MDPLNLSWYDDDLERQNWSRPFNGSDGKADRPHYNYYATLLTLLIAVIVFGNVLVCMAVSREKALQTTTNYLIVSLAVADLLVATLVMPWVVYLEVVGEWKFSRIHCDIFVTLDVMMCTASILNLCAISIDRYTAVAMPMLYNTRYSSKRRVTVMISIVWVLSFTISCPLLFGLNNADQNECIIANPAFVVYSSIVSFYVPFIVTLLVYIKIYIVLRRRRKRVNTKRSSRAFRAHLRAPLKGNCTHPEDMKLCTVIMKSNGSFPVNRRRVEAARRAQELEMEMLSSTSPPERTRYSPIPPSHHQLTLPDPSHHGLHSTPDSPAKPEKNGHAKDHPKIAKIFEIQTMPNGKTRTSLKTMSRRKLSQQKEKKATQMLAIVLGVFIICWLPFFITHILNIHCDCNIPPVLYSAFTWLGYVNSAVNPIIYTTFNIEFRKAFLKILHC
5-hydroxytryptamine receptor 2A (Homo sapiens), sequence (P28223 whole entry, looked up): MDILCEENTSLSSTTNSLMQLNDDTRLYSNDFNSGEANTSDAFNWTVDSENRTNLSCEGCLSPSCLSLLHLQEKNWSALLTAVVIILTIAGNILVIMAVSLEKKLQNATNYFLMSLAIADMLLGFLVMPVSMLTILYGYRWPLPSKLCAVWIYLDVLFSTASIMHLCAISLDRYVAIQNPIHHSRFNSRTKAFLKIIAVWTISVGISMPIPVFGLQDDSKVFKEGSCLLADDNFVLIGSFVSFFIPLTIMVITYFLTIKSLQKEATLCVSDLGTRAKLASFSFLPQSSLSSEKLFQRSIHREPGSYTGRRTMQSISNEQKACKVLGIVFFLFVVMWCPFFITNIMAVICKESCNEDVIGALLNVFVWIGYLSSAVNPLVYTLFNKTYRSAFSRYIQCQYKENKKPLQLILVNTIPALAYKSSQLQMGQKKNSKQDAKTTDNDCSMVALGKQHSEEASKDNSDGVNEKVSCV
Gonadotropin-releasing hormone receptor (Homo sapiens), sequence (P30968 whole entry, looked up): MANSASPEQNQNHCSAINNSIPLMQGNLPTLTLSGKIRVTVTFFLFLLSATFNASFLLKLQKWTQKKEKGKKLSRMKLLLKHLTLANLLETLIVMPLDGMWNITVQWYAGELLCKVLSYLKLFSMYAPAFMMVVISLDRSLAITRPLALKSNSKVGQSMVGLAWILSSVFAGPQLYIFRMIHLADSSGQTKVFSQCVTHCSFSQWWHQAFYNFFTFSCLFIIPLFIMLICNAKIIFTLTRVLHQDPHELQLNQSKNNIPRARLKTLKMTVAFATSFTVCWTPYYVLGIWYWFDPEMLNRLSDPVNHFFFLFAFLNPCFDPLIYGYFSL
KiSS-1 receptor (Homo sapiens), sequence (Q969F8 whole entry, looked up): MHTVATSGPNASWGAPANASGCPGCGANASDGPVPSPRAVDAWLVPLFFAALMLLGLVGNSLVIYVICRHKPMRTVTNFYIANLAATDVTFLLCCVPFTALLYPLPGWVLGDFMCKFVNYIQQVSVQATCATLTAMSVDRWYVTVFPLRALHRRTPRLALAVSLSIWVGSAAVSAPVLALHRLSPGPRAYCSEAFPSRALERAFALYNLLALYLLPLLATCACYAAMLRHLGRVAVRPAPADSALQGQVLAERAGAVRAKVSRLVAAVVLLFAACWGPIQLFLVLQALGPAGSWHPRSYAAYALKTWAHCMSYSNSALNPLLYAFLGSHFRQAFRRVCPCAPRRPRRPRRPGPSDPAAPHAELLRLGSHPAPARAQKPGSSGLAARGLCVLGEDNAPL
Muscarinic acetylcholine receptor M1 (Homo sapiens), sequence (P11229 whole entry, looked up): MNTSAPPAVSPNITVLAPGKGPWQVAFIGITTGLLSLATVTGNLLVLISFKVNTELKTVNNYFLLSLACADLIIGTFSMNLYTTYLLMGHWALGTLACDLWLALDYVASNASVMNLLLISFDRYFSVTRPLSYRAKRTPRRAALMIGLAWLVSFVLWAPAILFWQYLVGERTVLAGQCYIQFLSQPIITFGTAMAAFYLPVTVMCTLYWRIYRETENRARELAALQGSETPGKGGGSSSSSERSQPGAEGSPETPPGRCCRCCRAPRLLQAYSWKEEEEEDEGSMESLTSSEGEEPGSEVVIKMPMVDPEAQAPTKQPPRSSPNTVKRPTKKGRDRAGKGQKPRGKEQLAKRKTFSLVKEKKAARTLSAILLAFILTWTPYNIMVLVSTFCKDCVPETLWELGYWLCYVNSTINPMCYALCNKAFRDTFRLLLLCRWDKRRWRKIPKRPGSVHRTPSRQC
Beta-2 adrenergic receptor (Homo sapiens), sequence (P07550 whole entry, looked up): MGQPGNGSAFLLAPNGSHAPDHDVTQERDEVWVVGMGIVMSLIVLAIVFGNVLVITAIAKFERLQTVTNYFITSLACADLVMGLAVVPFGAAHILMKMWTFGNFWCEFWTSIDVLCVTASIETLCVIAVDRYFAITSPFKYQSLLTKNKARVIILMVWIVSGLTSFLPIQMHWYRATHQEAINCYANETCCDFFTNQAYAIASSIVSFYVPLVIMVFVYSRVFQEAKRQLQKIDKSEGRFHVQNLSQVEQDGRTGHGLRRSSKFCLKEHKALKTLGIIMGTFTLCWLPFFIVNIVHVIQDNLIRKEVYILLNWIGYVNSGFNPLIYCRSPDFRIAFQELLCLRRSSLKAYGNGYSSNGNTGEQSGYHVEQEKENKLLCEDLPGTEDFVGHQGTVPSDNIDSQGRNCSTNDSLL

As for `CCCCCCCCCC(=O)OC`, the Potency result in assay [1], in [2], in assay [3], in assay [4], in assay [5] and in assay [6] was “inactive” throughout. Moreover, the Potency result in [7], in assay [8], in [9], in assay [10], in assay [11] and in assay [12] was “inactive” each time. For the same compound, the Potency result in [13], in assay [14] and in assay [15] was “inactive” throughout.
`Cn1cc[nH]c1=S`: the Potency is 54.4 µM (active) and inactive in assay [1]; 27.3 µM (active) and inactive in [2]. Moreover, the Potency entry in assay [3], in assay [4], in [10], in assay [11], in [13] and in assay [14] was “inactive” each time. In assay [15], the Potency result was “inactive”.
For the compound `C=CC(C)CCCC(C)(C)O` (centres undefined), the Potency result in assay [1], in [2], in assay [3], in assay [4], in assay [16] and in [17] was “inactive” throughout. Also, the Potency result in [18], in assay [5], in [19], in assay [20], in assay [6] and in assay [7] was “inactive” in each case. Besides, the Potency entry in assay [9], in [10], in assay [11], in assay [12], in assay [13] and in [14] was “inactive” each time. The Potency entry in assay [15] was “inactive”.
On to `NCCCCCCN`, for which the Potency entry in assay [1], in [2], in assay [3], in [4], in assay [16] and in assay [17] was “inactive” in each case. Moreover, the Potency entry in assay [18], in assay [5], in assay [19], in assay [20], in assay [6] and in assay [7] was “inactive” in each case. Also, the Potency entry in assay [9], in assay [10], in [11], in assay [12], in assay [13] and in assay [14] was “inactive” in each case. Besides, in assay [15], the Potency result was “inactive”. Further, the Potency result in assay [8] is “inactive and 16.8 µM (active)”.
Turning to `CCCC(CCC)C(=O)O`, the Potency entry in assay [1], in assay [2], in assay [3], in [4], in assay [10] and in assay [11] was “inactive” throughout. The Potency entry in [12], in assay [13], in assay [14] and in [15] was “inactive” each time.
On to `O=C(C1CCCCC1)N1CC(=O)N2CCc3ccccc3C2C1` (centres undefined), for which the Potency result in assay [1], in [2], in assay [3], in assay [4], in [12] and in assay [14] was “inactive” in each case. Further, the Potency entry in assay [15] is “inactive”.
Consider `CCCCOC(=O)CCCCCCCCC(=O)OCCCC`, for which the Potency entry in [1], in assay [2], in assay [3], in [4], in assay [16] and in assay [17] was “inactive” each time. Moreover, the Potency entry in assay [18], in assay [5], in assay [19], in assay [20], in assay [6] and in [7] was “inactive” in each case. The Potency entry in assay [8], in assay [9], in assay [10], in assay [11], in assay [12] and in assay [14] was “inactive” throughout. In assay [15], the Potency entry was “inactive”.
As for `NS(=O)(=O)c1cc(C(=O)O)c(NCc2ccco2)cc1Cl`, the Potency entry in assay [1], in assay [2], in assay [3], in assay [4], in assay [10] and in assay [11] was “inactive” throughout. In addition, the Potency result in assay [12], in assay [13], in [14] and in [15] was “inactive” throughout.
In the case of `CC(=O)Oc1ccccc1C(=O)O`, the Potency result in assay [1], in [2], in assay [3], in [4], in assay [16] and in assay [17] was “inactive” in each case. Besides, the Potency result in assay [18], in assay [5], in assay [19], in assay [20], in assay [10] and in assay [11] was “inactive” throughout. The Potency entry in assay [12], in assay [13], in [14] and in assay [15] was “inactive” throughout.
`CN/C(=C\[N+](=O)[O-])NCCSCc1csc(CN(C)C)n1`: the Potency entry in [1], in [2], in assay [3], in assay [4], in [16] and in assay [17] was “inactive” throughout. Besides, the Potency result in assay [18], in assay [5], in assay [19], in assay [10], in [12] and in [13] was “inactive” in each case. Moreover, the Potency entry in assay [14] and in assay [15] was “inactive” throughout.
